Reference: PubChem BioAssay (NCATS)
Records with an inconclusive call do not appear. Active and inactive are the calls of the source. The call rests on the fitted dose curve; in most records, active means well fitted curve in the direction sought with a large enough effect; inconclusive means small, poorly fitted or top-dose-only effect, or another doubt; inactive means no such curve, though single readings can be large; an effect the other way counts as inactive or inconclusive.

How the values were obtained:
[1] = qHTS assay for measurement of the activity of small molecule inhibitors on Zika virus induced Caspase-3 activity in human iPSC derived neural progenitor cells (hNPCs) (AID 1224857); further: nearly all actives have a fitted effect of over 65% in size
In short: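 hNPCs seeded 350 cells/well, cultured 16–20 h; compounds added 1 h before ZIKV (2 FFU/cell), 37 C 6 h. Caspase-Glo 3/7 luminescence after 30 min RT; % inhibition from induction scaled to uninfected (0%) and infected (100%) wells.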

[2] = qHTS assay for measurement of the activity of small molecule inhibitors on Zika virus induced Caspase-3 activity in human astrocytoma cells (AID 1224859)
In short: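 Luminescence read-out (Caspase-Glo 3/7, 30 min RT) of caspase activity in SNB-19 cells infected 6 h with ZIKV, 2 FFU/cell, after 1 h compound pretreatment; % inhibition from induction normalised to uninfected (0%) and infected (100%) wells.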

[3] = NS1 protein of Zika virus - qHTS assay to identify small molecule inhibitors in human HEK 293 cells (AID 1347053); further: nearly all actives have a fitted effect of over 55% in size; further: potency means the concentration at half of the fitted maximal effect
In short: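 Readout was TR-FRET using paired anti-NS1 antibodies after 24 h infection of HEK 293 cells with ZIKV MR766 (MOI = 0.5). Compound preceded virus by 1 h; reduced signal reflects lower NS1 expression.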

[4] = qHTS of pediatric cancer cell lines to identify multiple opportunities for drug repurposing: Primary screen for TC32 cells (AID 1347089); further: nearly all actives have a fitted effect of over 60% in size; further: potency means the concentration at half of the fitted maximal effect
In short: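 Measured quantity: luminescence from CellTiter-Glo, reflecting metabolically active TC32 cells following 48 h of compound. Curves came straight from multi-point titrations, with 8 or 11 points in primary and 11 in confirmatory screening.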

[5] = qHTS of pediatric cancer cell lines to identify multiple opportunities for drug repurposing: Primary screen for DAOY cells (AID 1347090); further: nearly all actives have a fitted effect of over 55% in size; further: potency means the concentration at half of the fitted maximal effect
In short: (§1)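 Cell viability, CellTiter-Glo luminescence; 500-1,000 cells/well, 8- or 11-point titration, 48 h compound exposure at 37 degrees C, 5% CO2. Controls: DMSO neutral, bortezomib 2.3 µM final as positive.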

[6] = qHTS of pediatric cancer cell lines to identify multiple opportunities for drug repurposing: Primary screen for SJ-GBM2 cells (AID 1347091); further: potency means the concentration at half of the fitted maximal effect
In short: as §1

[7] = qHTS of pediatric cancer cell lines to identify multiple opportunities for drug repurposing: Primary screen for A673 cells (AID 1347092); further: nearly all actives have a fitted effect of over 45% in size; further: potency means the concentration at half of the fitted maximal effect
In short: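 Cells are plated, rested 5 h, dosed by pintool, incubated 48 h, then lysed with CellTiter-Glo and read by luminescence. DMSO is the neutral control; bortezomib at 2.3 uM final is the positive control.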

[8] = qHTS of pediatric cancer cell lines to identify multiple opportunities for drug repurposing: Primary screen for SK-N-MC cells (AID 1347093); further: potency means the concentration at half of the fitted maximal effect
In short: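 Metabolically active cells were quantified by ATP-dependent luminescence (CellTiter-Glo, 15 min at room temperature) following 48 h treatment. Cells had been plated at 500-1,000 per well and settled for 5 h beforehand.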

[9] = qHTS of pediatric cancer cell lines to identify multiple opportunities for drug repurposing: Primary screen for BT-37 cells (AID 1347094); further: series mostly up to about 57 µM
In short: (§2)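 Primary screen of approved and investigational compounds on cells in growth media at 37 degrees C, 5% CO2. MIPE set at 11-point and NPC set at 8-point dilutions; viability scored by ATP-based luminescence at 48 hours.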

[10] = qHTS of pediatric cancer cell lines to identify multiple opportunities for drug repurposing: Primary screen for U-2 OS cells (AID 1347096); further: nearly all actives have a fitted effect of over 50% in size
In short: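 Cells (500-1,000/well) rested 5 h, then received compounds for 48 h; metabolically active cells were measured by CellTiter-Glo luminescence. Final concentrations spanned up to 46 µM (MIPE, 11-point) or 0.59 nM-46 µM (NPC, 8-point) in primary screens, 11-point in follow-ups.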

[11] = qHTS of pediatric cancer cell lines to identify multiple opportunities for drug repurposing: Primary screen for Saos-2 cells (AID 1347097); further: nearly all actives have a fitted effect of over 40% in size
In short: as §2

[12] = qHTS of pediatric cancer cell lines to identify multiple opportunities for drug repurposing: Primary screen for NB-EBc1 cells (AID 1347095); further: potency means the concentration at half of the fitted maximal effect
In short: as §2

Measured: Potency

COCCc1ccc(OCC2CO2)cc1 (centres undefined)
not listed: [12]
inactive: all other assays above

O=C(O)Cn1cnnn1
not listed: [10]
inactive: all other assays above

O=C1CC[C@H](C(=O)N2CCCCC2)N1
not listed: [10]
inactive: all other assays above

CC(=O)N(c1onc(C)c1C)S(=O)(=O)c1ccc(N)cc1
not listed: [9] | [11]
inactive: all other assays above

CN1CC[C@H](c2c(O)cc(O)c3c(=O)cc(-c4ccccc4Cl)oc23)[C@H](O)C1
active: [3] 1580 nM | [4] 592 nM | [5] 531 nM | [6] 106 nM | [7] 106 nM | [8] 266 nM | [12] 133 nM
inactive: [1] | [2]

Cc1c(F)cc2c(=O)c(C(=O)O)cn3c2c1CCC3C (centres undefined)
not listed: [8] | [11]
inactive: all other assays above

Cc1cnc(NS(=O)(=O)c2ccc(N)cc2)nc1
not listed: [12]
inactive: all other assays above

CCCc1ncc(C(=O)O)s1
not listed: [9]
inactive: all other assays above

COC(=O)c1cc(Cl)ccc1OC
not listed: [9] | [12]
inactive: all other assays above

C=C(C)C(=O)OCC(O)CO (centres undefined)
not listed: [9]
inactive: all other assays above

CC(NC(CCc1ccccc1)C(=O)O)C(=O)N1C(=O)N(C)CC1C(=O)O (centres undefined)
not listed: [10]
inactive: all other assays above

O=C(C1CCCCC1)N1CC(=O)N2CCCc3ccccc3C2C1 (centres undefined)
not listed: [12]
inactive: all other assays above

CCN1CCCC1CN (centres undefined)
not listed: [10] | [12]
inactive: all other assays above

CC(C)CCCC(C)NCCC(C)C (centres undefined)
not listed: [10]
inactive: all other assays above

O=C(O)C1CCC1
not listed: [10] | [12]
inactive: all other assays above

OC1(c2ccccc2)CCNCC1
not listed: [12]
inactive: all other assays above

CSCC[C@H](NC(=O)[C@H](Cc1c[nH]c2ccccc12)NC(=O)CCNC(=O)OC(C)(C)C)C(=O)N[C@@H](CC(=O)O)C(=O)N[C@@H](Cc1ccccc1)C(N)=O
not listed: [9]
inactive: all other assays above

O=C1c2ccccc2CCc2ccccc21
not listed: [9]
inactive: all other assays above

CN(C)CCOC1=Cc2ccccc2Sc2ccc(Cl)cc21
not listed: [7] | [9] | [11]
inactive: all other assays above

CCC(=O)O[C@]1(C(=O)COC)[C@@H](C)C[C@H]2[C@@H]3CCC4=CC(=O)C=C[C@]4(C)C3(F)[C@@H](O)C[C@@]21C (some centres undefined)
not listed: [8] | [11]
inactive: all other assays above

CCOCCn1c(C2CCN(CCc3ccc(C(C)(C)C(=O)O)cc3)CC2)nc2ccccc21
not listed: [8]
inactive: all other assays above

CC1CCCCN1CCCOC(=O)c1ccc(OC2CCCCC2)cc1 (centres undefined)
not listed: [7] | [9] | [11]
inactive: all other assays above

Nc1nc2ccccc2n1Cc1ccc(F)cc1
not listed: [7] | [10]
inactive: all other assays above

CC(=O)[C@@]1(O)CC[C@H]2[C@@H]3C[C@H](C)C4=CC(=O)CC[C@]4(C)[C@H]3CC[C@@]21C
not listed: [8]
inactive: all other assays above

CO/N=C(/C(=O)N[C@@H]1C(=O)N2C(C(=O)[O-])=C(C[n+]3ccn4ncccc43)CS[C@H]12)c1nsc(N)n1
not listed: [7] | [10]
inactive: all other assays above

CC(C)Cc1ccc(C(C)C(=O)OCc2ccccn2)cc1 (centres undefined)
not listed: [8]
inactive: all other assays above

C#Cc1ccc(-c2ccccc2F)cc1
not listed: [7]
inactive: all other assays above

CC(=O)/C=C/C=C1/C2CCC(C2)C1(C)C (centres undefined)
not listed: [8]
inactive: all other assays above

CC(C)C(=O)OCc1cccc(OC(=O)[C@@H]2N3C(=O)[C@@H](NC(=O)Cc4ccccc4)[C@H]3SC2(C)C)c1
not listed: [8]
inactive: all other assays above

Cc1ccc(C(C)OC(=O)C2(C)CCC(C(=O)O)C2(C)C)cc1 (centres undefined)
not listed: [8] | [9]
inactive: all other assays above

O=C(O)C(=O)Nc1cccc(-c2nn[nH]n2)c1
not listed: [8]
inactive: all other assays above

CC(=O)O[C@H]1CC[C@@]2(C)C(=CC[C@@H]3[C@@H]2CC[C@]2(C)C(C(C)=O)=CC[C@@H]32)C1
not listed: [8] | [11]
inactive: all other assays above

O=C(OCCN1CCOCC1)c1cccnc1Nc1cccc(C(F)(F)F)c1
not listed: [8] | [11]
inactive: all other assays above

Cc1ccc(/C=N/n2c(-c3ccccc3)csc2=S)cc1
not listed: [8]
inactive: all other assays above

C[C@@H](C1=C(CCN(C)C)Cc2ccccc21)c1ccccn1
not listed: [8] | [9] | [12]
inactive: all other assays above

COc1ccc2c(c1)c(CC(=O)OC/C=C(\C)CC/C=C(\C)CCC=C(C)C)c(C)n2C(=O)c1ccc(Cl)cc1
not listed: [8]
inactive: all other assays above

Nc1ccc(C(=O)OCC(O)CO)cc1 (centres undefined)
not listed: [8]
inactive: all other assays above

CN1Cc2cc(C(=O)N3CCC(C4CCNCC4)CC3)ccc2N[C@@H](CC(=O)O)C1=O
not listed: [8]
inactive: all other assays above

CCCC(=O)O[C@]1(C(=O)CC)CC[C@H]2[C@@H]3CCC4=CC(=O)CC[C@]4(C)[C@H]3[C@@H](O)C[C@@]21C
active: [8] 33500 nM
not listed: [7] | [11]
inactive: all other assays above
